SENP8 block-1 – inhibitors of human SENP8 protease. Q96LD8. recombinant SENP8, Nedd8 substrate fluorescence. inhibition, % at 20 µM. 0.64% of 360,000 active; in the data active means inhibition mostly above about 40%, no sharp cut-off; inactive means mostly below about 27%
Platelet DG rel – platelet dense granule release activity; human platelet-rich plasma, SFLLRN dense granule ATP release, luminescence; inhibition, %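 (compounds screened at 7.5 µM in platelet-rich plasma)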; 0.22% of 300,000 active; AID 1663;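 active means mean replicate score, as percent of positive control, at or above 50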
HSP90 refold inh – HSP90 refolding inhibition in rabbit reticulocyte lysate. luciferase refolding luminescence, 3 h. inhibition, % at 5.6 µM. 0.91% of 290,000 active;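 active means inhibition above the screen-wide mean plus 3 SD, computed separately per campaign, cut at about 16% in these data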;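 further: 0% = DMSO wells and 100% = 60 µM geldanamycin wells; inhibitors lower the luminescence because luciferase stays unfolded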
SENP8 block-2 – inhibitors of human SENP8 protease; purified SENP8, Z-RLRGG-aminoluciferin cleavage, luminescence; AID 2540; inhibition, % at 10 µM; 1.2% of 330,000 active; Q96LD8; in the data active means inhibition above about 50%
SENP6 inh – blocks the human protease SENP6. 1.8% of 330,000 active. inhibition, % at 10 µM. Q9GZR1. AID 2599. Recombinant SENP6 catalytic domain, aminoluciferin luminescence;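 active means inhibition above about 50% at the single tested dose, limit read from the data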;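 further: plate controls were DMSO wells with enzyme for no effect and DMSO wells lacking enzyme for full effect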
SENP7 inh – SENP7 protease inhibition; Q9BQF6; recombinant SENP7, Z-RLRGG-aminoluciferin luminescence, 40 min; inhibition, % at 5 µM; 1.5% of 330,000 active; AID 434973;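 active means inhibition above about 50% at the single test dose, limit read from the data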;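 further: plate controls were DMSO with enzyme for no effect and no enzyme buffer wells for full effect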
Target sequence (Q9BQF6 706-1050 limits assumed): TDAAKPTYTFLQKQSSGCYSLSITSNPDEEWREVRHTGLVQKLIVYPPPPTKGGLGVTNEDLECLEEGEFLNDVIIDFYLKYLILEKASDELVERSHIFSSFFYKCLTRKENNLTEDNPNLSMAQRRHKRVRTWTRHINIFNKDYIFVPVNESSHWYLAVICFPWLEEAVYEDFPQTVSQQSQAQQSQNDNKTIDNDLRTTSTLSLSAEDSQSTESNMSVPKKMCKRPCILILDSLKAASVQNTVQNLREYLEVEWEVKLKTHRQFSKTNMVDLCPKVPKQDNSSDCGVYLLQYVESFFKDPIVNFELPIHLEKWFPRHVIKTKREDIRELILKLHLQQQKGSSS
SENP8 conf – confirmation of human SENP8 protease inhibitors. shares compounds with SENP7 inh. AID 488912. Recombinant SENP8, Z-RLRGG-aminoluciferin luminescence, 60 min. 40% of 6,200 active. inhibition, % at 12.5 µM;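 active means mean inhibition across replicates above about 50%, limit read from the data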
SENP6 conf – confirmation of human SENP6 protease inhibitors. shares compounds with SENP7 inh. recombinant SENP6, Z-RLRGG-aminoluciferin luminescence. inhibition, % at 12.5 µM. 58% of 6,200 active. AID 488915
SENP7 confirm – confirmation of human SENP7 protease inhibitors; shares compounds with SENP7 inh; recombinant SENP7, Z-RLRGG-aminoluciferin luminescence, 40 min; inhibition, % at 12.5 µM; 69% of 6,200 active; AID 488917
Casp3 SENP sel – caspase-3 inhibition (SENP selectivity assay); purified caspase-3, Z-DEVD-aminoluciferin luminescence, 60 min; shares compounds with SENP7 inh; AID 488918; inhibition, % at 12.5 µM; 60% of 6,200 active;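 active means mean inhibition above about 50%, limit read from the data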;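 further: plate controls were enzyme with DMSO for no effect and wells without caspase-3 for full effect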
Target sequence (P42574 28-227 limits assumed): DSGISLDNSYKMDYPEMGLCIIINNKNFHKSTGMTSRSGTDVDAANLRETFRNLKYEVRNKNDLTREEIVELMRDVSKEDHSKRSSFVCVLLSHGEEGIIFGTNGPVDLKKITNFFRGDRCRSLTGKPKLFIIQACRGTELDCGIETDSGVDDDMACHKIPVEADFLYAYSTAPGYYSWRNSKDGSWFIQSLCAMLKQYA
SENP luc ctr – interferes with luciferase luminescence in SENP counter-screen. shares compounds with SENP7 inh. Pre-incubated SENP8/Z-RLRGG-aminoluciferin, luciferase luminescence interference. inhibition, % at 12.5 µM. 39% of 6,200 active. AID 488919;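 active means mean inhibition above about 50% when retested at one dose, limit read from the data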;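 further: plate controls were DMSO wells with completed reaction for no effect and substrate without enzyme for full effect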
* marks the source's active call; other numbers are inactive results; · = no result shown. This is a sample that favours compounds with a hit; in the whole collection about 2.8% have one here.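 How the source made its calls, unless noted: active means mean inhibition above about 50% in the one-dose retest (limit read from the data); inactive means the rest.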

SMILES	SENP8 block-1	Platelet DG rel	HSP90 refold inh	SENP8 block-2	SENP6 inh	SENP7 inh	SENP8 conf	SENP6 conf	SENP7 confirm	Casp3 SENP sel	SENP luc ctr
O=C(NNC(=O)c1ccccc1F)c1cccs1	12	-3	-4	-8	7	-7	·	·	·	·	·
N#CCCN(Cc1cccnc1)C(=S)NC(=O)c1ccccc1	3	·	·	5	-11	9	·	·	·	·	·
Clc1ccccc1-c1nnc(-c2ccc3c(c2)OCO3)o1	-399	23	1	89*	92*	90*	64*	94*	95*	79*	59*
CCCCc1cc(=O)oc2cc(C)cc(OCC(=O)Nc3ccccn3)c12	-256	2	5	31	53*	13	40	34	68*	76*	53*
CC1=NN(C(N)=S)C(=O)C1N=Nc1ccc(O)cc1 (stereo not given)	0	17	3	13	28	22	·	·	·	·	·
NCCNC(=O)c1c(NC(=O)c2ccccc2)sc2c1CCCC2	-149	2	12	-4	0	4	·	·	·	·	·
O=C(Nc1ccccc1)c1ccn[nH]1	26	11	1	13	16	9	·	·	·	·	·
Cc1ccccc1C(=O)Nc1ccc(Br)c(C)n1	12	10	-3	43	59*	66*	61*	62*	87*	65*	58*
Cc1ccc(Nc2nc(-c3cccnc3)cs2)cc1C	4	1	3	55*	74*	58*	10	68*	88*	36	13
Cc1ccnc(N/C=C/C(=O)c2ccc(Br)cc2)c1	-202	18	9	87*	88*	96*	26	40	60*	54*	18
CCOC(=O)c1ccc(N/C=C/C(=O)c2ccco2)cc1	-275	7	5	83*	85*	-6	69*	71*	85*	88*	30
Cc1cc(C)n(-c2ccc(C(=O)Oc3ccc4c(c3)OCO4)cc2)n1	-8	4	6	45	-5	67*	62*	70*	91*	67*	57*
Cn1c(=O)c2ncn(CC(=O)Nc3cccc(-c4nc5ccccc5s4)c3)c2n(C)c1=O	-146	·	0	60*	72*	-8	12	43	64*	36	24
Cc1ccc2cccc(N)c2n1	-6	-2	1	-2	52*	55*	-2	5	5	11	8
c1ccc(-c2ccc3sccc3n2)cc1	16	3	·	75*	83*	85*	36	78*	94*	79*	57*
Cc1cccc(C)c1OCc1cc(C(=O)N2CCN(c3ccc(F)cc3)CC2)no1	4	4	4	33	55*	31	49	47	81*	64*	59*
CCOC(=O)c1ccc(NC(=O)N2CCc3ccccc32)cc1	17	37	2	77*	91*	96*	-13	81*	95*	76*	23
N#CCSc1nnc(-c2sc3ccccc3c2Cl)o1	-23	-5	1	-13	-2	-8	·	·	·	·	·
Cc1c(-c2ccnc3cc(C(=O)O)nn23)cnn1C	-372	-2	4	-4	0	-3	·	·	·	·	·
C#CCN1C(=O)S/C(=C\c2ccc(-c3ccc(Cl)c(C(=O)O)c3)o2)C1=O	-167	8	23*	49	70*	21	74*	74*	82*	32	40
O=C(NCc1cccs1)c1ccc(CS(=O)Cc2cccc(Cl)c2)o1 (stereo not given)	13	-2	2	-3	-7	-13	·	·	·	·	·
Cc1nc2ccccc2c(=O)n1NC(=O)COc1ccccc1	6	-2	-2	-7	-9	57*	9	6	13	7	5
C[C@H](O)c1[nH]c2cc(F)ccc2c1[C@H](C)O	-81	1	-3	-13	1	-12	·	·	·	·	·
COC(=O)c1ccc2c(=O)[nH]c(COC(=O)CCC(=O)c3ccc(Cl)cc3)nc2c1	-158	6	·	-4	-12	9	·	·	·	·	·
C(=C\c1nc(-c2ccncc2)no1)/c1ccccc1	8	-22	-5	4	-11	18	·	·	·	·	·
SMILES	SENP8 block-1	Platelet DG rel	HSP90 refold inh	SENP8 block-2	SENP6 inh	SENP7 inh	SENP8 conf	SENP6 conf	SENP7 confirm	Casp3 SENP sel	SENP luc ctr
COc1ccc(CCC(=O)N2CCN(S(=O)(=O)c3cccc(C(F)(F)F)c3)CC2)cc1OC	22	·	·	-9	-6	-6	·	·	·	·	·
CCCc1cc(C(=O)Nc2cc(C)ccc2O)no1	12	12	0	67*	61*	48	11	56*	87*	72*	9
Cc1c(C(=O)Nc2cccc([N+](=O)[O-])c2)csc1-c1ccccc1	25	8	-2	2	72*	97*	32	27	45	76*	52*
O=[N+]([O-])c1cccc(-c2nnc(-c3ccc4c(c3)OCO4)o2)c1	-24	-1	3	26	47	65*	15	12	33	45	5
Cc1ccccc1NCc1nc2ccccc2n1C	2	20	10	78*	85*	86*	83*	84*	98*	93*	56*
N#CCC(=O)N/N=C\c1cc(Br)ccc1OC/C=C/c1ccccc1	1	·	0	-2	-7	-7	·	·	·	·	·
CCc1nnc(NC(=O)c2cc3c(s2)CCCCC3)s1	-4	-7	1	-16	-18	-4	·	·	·	·	·
Cc1cc(C(=O)N2CCCC(C)(C(=O)NS(=O)(=O)C3CC3)C2)nn1C(C)(C)C (stereo not given)	12	·	·	·	·	·	·	·	·	·	·
Cc1ccc(CSc2nnc(SCC(=O)N/N=C/c3c(C)nn(-c4ccccc4)c3C)s2)cc1	16	-7	-8	41	75*	55*	12	26	39	12	6
O=C(c1ccccc1)c1coc2c1C(=O)c1ccccc1C2=O	52*	0	7	33	85*	18	23	75*	48	14	15
O=C(/C=C/[C@H]1O[C@@H](n2cnc3c(NC(=O)c4ccccc4)ncnc32)[C@H](O)[C@@H]1O)NCC1CCCCC1	16	·	·	·	·	·	·	·	·	·	·

Bioassay records deposited in PubChem BioAssay by several laboratories.
